Structures can show the parent of a compound that is named as a salt. ± gives the standard deviation of the averaged measurements.
Tests used:
Assay in all cases: growth (OD600 after 10 h); higher = more growth (less inhibition)
[1] = tested on: E. coli TESEC Alr+ wild-type control; settings: compound 0.1 mM; raw OD600 reference: median of DMSO wells 0.241, cell-free background 0.041
Experimental: (§1)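 TESEC Mtb Alr E. coli, or the Alr+ wild-type control, in 384-well plates with Prestwick library compounds at 0.1 mM and 1% DMSO, across arabinose induction levels of 1E3 to 1E7 nM. Growth is read as OD600 after 10 h at 37 °C in triplicate biological replicates.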

[2] = tested on: E. coli TESEC Mtb Alr; settings: compound 0.1 mM
Experimental: as §1

[3] = tested on: E. coli TESEC Mtb Asd; settings: compound 0.1 mM
Experimental: (§2)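 TESEC E. coli strains in which the native enzyme is deleted and replaced by arabinose-inducible Mtb Asd, DapB, CysH or TrpD, each grown in its selective medium. Strains were screened against the Prestwick library at 0.1 mM and 1% DMSO in 384-well format at low and high arabinose induction. Growth is read as OD600 after 10 h in triplicate.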

[4] = tested on: E. coli TESEC Mtb DapB; settings: compound 0.1 mM
Experimental: as §2

[5] = tested on: E. coli TESEC Alr+ wild-type control; settings: compound 0.1 mM; raw OD600 reference: median of DMSO wells 0.49, cell-free background 0.052
Experimental: (§3)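 TESEC Mtb Alr E. coli (ΔaraC ΔtolC ΔentC Δalr ΔdadX, arabinose-inducible Mtb Alr) or the Alr+ wild-type control strain, grown in defined M9-fructose medium without D-alanine in 96-well plates with Prestwick library compounds at 0.1 mM and 1% DMSO. Low Alr induction is 0.1 µM arabinose and high induction is 10 mM arabinose.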

[6] = tested on: E. coli TESEC Mtb Alr; settings: compound 0.1 mM; remark: listed apart in the source
Experimental: as §3

[7] = arabinose 1000 nM, raw OD600 reference: median of DMSO wells 0.294, cell-free background 0.041
[8] = arabinose 10000 nM, raw OD600 reference: median of DMSO wells 0.264, cell-free background 0.041
[9] = arabinose 100000 nM, raw OD600 reference: median of DMSO wells 0.201, cell-free background 0.041
[10] = arabinose 1000000 nM, raw OD600 reference: median of DMSO wells 0.193, cell-free background 0.041
[11] = arabinose 10000000 nM, raw OD600 reference: median of DMSO wells 0.146, cell-free background 0.041
[12] = arabinose induction (level): High, raw OD600 reference: median of DMSO wells 0.331, cell-free background 0.041
[13] = arabinose induction (level): Low, raw OD600 reference: median of DMSO wells 0.417, cell-free background 0.041
[14] = arabinose induction (level): High, raw OD600 reference: median of DMSO wells […], cell-free background 0.041
[15] = arabinose induction (level): Low, raw OD600 reference: median of DMSO wells 0.227, cell-free background 0.041
[16] = arabinose 100 nM, raw OD600 reference: median of DMSO wells 0.413, cell-free background 0.052
[17] = arabinose 10000000 nM, raw OD600 reference: median of DMSO wells […], cell-free background 0.052

Row | SMILES | growth [1] | growth [2, 7] | growth [2, 8] | growth [2, 9] | growth [2, 10] | growth [2, 11] | growth [3, 12] | growth [3, 13] | growth [4, 14] | growth [4, 15] | growth [5] | growth [6, 16] | growth [6, 17]
1 | COc1ccc(CC2c3cc(OC)c(OC)cc3CC[N+]2(C)CCC(=O)OCCCCCOC(=O)CC[N+]2(C)CCc3cc(OC)c(OC)cc3C2Cc2ccc(OC)c(OC)c2)cc1OC (centres undefined) [Atracurium besylate] | 0.177 ± 0.0075 | 0.271 ± 0.013 | 0.25 ± 0.011 | 0.174 ± 0.014 | 0.127 ± 0.0067 | 0.137 ± 0.006 | 0.283 ± 0.059 | 0.398 ± 0.037 | 0.171 ± 0.017 | 0.218 ± 0.05 | 0.431 ± 0.027 | 0.416 ± 0.014 | 0.336 ± 0.06
2 | CCCCC1=NC2(CCCC2)C(=O)N1Cc1ccc(-c2ccccc2-c2nnn[nH]2)cc1 [Irbesartan] | 0.152 ± 0.0053 | 0.227 ± 0.0037 | 0.21 ± 0.011 | 0.121 ± 0.0023 | 0.0979 ± 0.0024 | 0.13 ± 0.0027 | 0.198 ± 0.03 | 0.21 ± 0.029 | 0.204 ± 0.014 | 0.263 ± 0.048 | 0.528 ± 0.12 | 0.346 ± 0.012 | 0.167 ± 0.014
3 | CCCC(=O)Nc1ncnc2c1ncn2[C@@H]1O[C@@H]2COP(=O)(O)O[C@H]2[C@H]1OC(=O)CCC [Bucladesine sodium salt] | 0.25 ± 0.0053 | 0.31 ± 0.019 | 0.275 ± 0.0043 | 0.206 ± 0.015 | 0.189 ± 0.0065 | 0.138 ± 0.012 | 0.355 ± 0.06 | 0.47 ± 0.008 | 0.2 ± 0.016 | 0.218 ± 0.014 | 0.565 ± 0.093 | 0.405 ± 0.011 | 0.362 ± 0.013
4 | CC(C(=O)O)c1ccc(N2Cc3ccccc3C2=O)cc1 (centres undefined) [Indoprofen] | 0.219 ± 0.011 | 0.264 ± 0.018 | 0.249 ± 0.0066 | 0.178 ± 0.0022 | 0.189 ± 0.0034 | 0.128 ± 0.0066 | 0.345 ± 0.075 | 0.353 ± 0.053 | 0.206 ± 0.016 | 0.186 ± 0.0097 | 0.486 ± 0.053 | 0.424 ± 0.013 | 0.361 ± 0.007
5 | C=C(CC)C(=O)c1ccc(OCC(=O)O)c(Cl)c1Cl [Ethacrynic acid] | 0.0566 ± 0.0011 | 0.242 ± 0.01 | 0.244 ± 0.0042 | 0.2 ± 0.005 | 0.171 ± 0.0037 | 0.144 ± 0.0087 | 0.171 ± 0.057 | 0.19 ± 0.074 | 0.18 ± 0.0058 | 0.181 ± 0.022 | 0.374 ± 0.014 | 0.376 ± 0.0052 | 0.374 ± 0.017
6 | CN(C)CCOC(c1ccccc1)c1ccccc1 [Diphenhydramine hydrochloride] | 0.2284 ± 0.002 | 0.296 ± 0.008 | 0.238 ± 0.0071 | 0.187 ± 0.013 | 0.151 ± 0.0087 | 0.148 ± 0.0063 | 0.194 ± 0.016 | 0.435 ± 0.016 | 0.195 ± 0.021 | 0.24 ± 0.051 | 0.495 ± 0.051 | 0.408 ± 0.0097 | 0.307 ± 0.029
7 | OC(CCN1CCCCC1)(c1ccccc1)C1CC2C=CC1C2 (centres undefined) [Biperiden hydrochloride] | 0.23 ± 0.031 | 0.284 ± 0.0095 | 0.275 ± 0.0046 | 0.226 ± 0.03 | 0.155 ± 0.0033 | 0.154 ± 0.0039 | 0.194 ± 0.045 | 0.38 ± 0.094 | 0.159 ± 0.012 | 0.174 ± 0.016 | 0.509 ± 0.062 | 0.415 ± 0.011 | 0.359 ± 0.035
8 | Nc1nc2ccc(OC(F)(F)F)cc2s1 [Riluzole hydrochloride] | 0.176 ± 0.007 | 0.188 ± 0.0051 | 0.255 ± 0.0058 | 0.212 ± 0.007 | 0.262 ± 0.016 | 0.194 ± 0.0031 | 0.388 ± 0.01 | 0.208 ± 0.02 | 0.241 ± 0.005 | 0.241 ± 0.0089 | 0.439 ± 0.011 | 0.415 ± 0.014 | 0.419 ± 0.0084

From the supplement of paper PMC9262897, “Low-cost anti-mycobacterial drug discovery using engineered E. coli” (Nature Communications, 2022)
